Test [1] in a line: qHTS assay to identify small molecule antagonists of the glucocorticoid receptor (GR) signaling pathway - cell viability counter screen (AID 720693; also: nearly all actives have a fitted effect of over 55% in size). (In general: qHTS replaces the single test concentration by a dilution series.)
Test [2] in a line: qHTS assay for identifying genotoxic compounds that show differential cytotoxicity against isogenic chicken DT40 cell lines with known DNA damage response pathways - wild type cell line (AID 743012). Also: nearly all actives have a fitted effect of over 60% in size. A digest of the protocol: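 Luminescent ATP viability signal (CellTiter-Glo, 30 min RT) recorded after wild type DT40 cells were incubated with compounds for 40 h at 37 C/5% CO2.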

Test [3] is described as follows: qHTS assay for identifying genotoxic compounds that show differential cytotoxicity against isogenic chicken DT40 cell lines with known DNA damage response pathways - Rev3 mutant cell line (AID 743014). Also: nearly all actives have a fitted effect of over 55% in size.
Test [4] in a line: qHTS assay to identify small molecule antagonists of the androgen receptor (AR) signaling pathway - cell viability counter screen (AID 743033; also: nearly all actives have a fitted effect of over 45% in size).
Test [5] in a line: qHTS assay to identify small molecule antagonists of the androgen receptor (AR) signaling pathway using the MDA cell line - cell viability counter screen (AID 743041; also: nearly all actives have a fitted effect of over 45% in size). The gist of the method:
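Compound exposure lasted 16 h at 37C in MDA-kb2 AR-luc cells stimulated with R1881. Protease-based CellTiter-Fluor reagent was applied for the final 30 min and fluorescence measured.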

Test [6] is described as follows: qHTS assay to identify small molecule antagonists of the thyroid receptor (TR) signaling pathway - cell viability counter screen (AID 743064). Also: nearly all actives have a fitted effect of over 50% in size. The gist of the method: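 In-well cytotoxicity read by CellTiter-Fluor (30 min, 37 C) following 23.5 h exposure of GH3 cells bearing a TRE-luciferase sensor. Compounds were added alongside 1 nM (final) T3 to drive TR transactivation.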

The nature of test [7]: qHTS assay to identify small molecule antagonists of the thyroid receptor (TR) signaling pathway (AID 743065). Also: series mostly up to about 70 µM; nearly all actives have a fitted effect of over 55% in size. A digest of the protocol: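 GH3.TRE-Luc rat pituitary cells (two TREs driving luciferase) were dosed with compound, then stimulated with 1 nM T3 (final) for 23.5 h at 37 C. ONE-Glo luminescence was the read-out, with CellTiter-Fluor fluorescence as the cytotoxicity counter-screen.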

Test [8] deals with thyroid hormone receptor (rat, GH3 cells). Description: qHTS assay to identify small molecule agonists of the thyroid receptor (TR) signaling pathway (AID 743066; calls by dose curve).
The target of test [9] is Estrogen receptor (Homo sapiens) (UniProt P03372). Description: qHTS assay to identify small molecule antagonists of the estrogen receptor alpha (ER-alpha) signaling pathway (AID 743069; active = well fitted curve in the direction sought with a large enough effect in the signal ratio in the repeat runs, not every such curve was filed as active; inconclusive = weak or mixed curves, or effect the other way; inactive = no such curve, though single readings can be large or run the other way; the % refers to the signal ratio; also: potency is read from the fitted curve at half-maximal effect). The gist of the method:
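In this cell-based reporter format, GripTite HEK293 cells harbouring ER-alpha-UAS-bla were grown overnight with 2% charcoal-stripped FBS, dosed with DMSO-dissolved compounds, then challenged with 17beta-estradiol. After 18 hr at 37C, beta-lactamase activity was detected by FRET fluorescence.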

A short description of test [10]: qHTS assay to identify small molecule antagonists of the estrogen receptor alpha (ER-alpha) signaling pathway - cell viability counter screen (AID 743074; calls by dose curve; also: nearly all actives have a fitted effect of over 45% in size).
Test [11] deals with Estrogen receptor (Homo sapiens) (UniProt P03372). Put plainly: qHTS assay to identify small molecule agonists of the estrogen receptor alpha (ER-alpha) signaling pathway (AID 743075; calls by dose curve).
Sequence of Estrogen receptor (Homo sapiens) (P03372 whole entry, looked up): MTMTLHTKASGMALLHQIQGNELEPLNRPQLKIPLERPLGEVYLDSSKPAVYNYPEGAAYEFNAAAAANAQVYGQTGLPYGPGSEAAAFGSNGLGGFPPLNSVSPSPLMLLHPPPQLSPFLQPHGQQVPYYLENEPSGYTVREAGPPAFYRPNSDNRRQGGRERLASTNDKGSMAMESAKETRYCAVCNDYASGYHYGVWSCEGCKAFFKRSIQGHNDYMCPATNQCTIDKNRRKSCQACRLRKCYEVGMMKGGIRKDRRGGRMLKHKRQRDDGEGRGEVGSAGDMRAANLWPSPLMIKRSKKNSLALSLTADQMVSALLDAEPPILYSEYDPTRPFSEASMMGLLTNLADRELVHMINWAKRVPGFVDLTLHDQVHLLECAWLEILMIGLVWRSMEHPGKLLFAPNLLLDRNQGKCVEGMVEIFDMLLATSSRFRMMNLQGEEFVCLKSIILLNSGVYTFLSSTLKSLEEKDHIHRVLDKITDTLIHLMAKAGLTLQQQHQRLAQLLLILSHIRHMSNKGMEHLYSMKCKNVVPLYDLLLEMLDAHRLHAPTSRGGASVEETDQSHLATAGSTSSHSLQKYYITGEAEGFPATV
Test [12] shares this target. Description: qHTS assay to identify small molecule agonists of the estrogen receptor alpha (ER-alpha) signaling pathway using the BG1 cell line (AID 743079). Also: nearly all actives have a fitted effect of over 20% in size. Also: potency is read from the fitted curve at half-maximal effect.
The nature of test [13]: qHTS assay to identify small molecule antagonists of the estrogen receptor alpha (ER-alpha) signaling pathway using the BG1 cell line (AID 743080; calls by dose curve;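 also: BG1 cells stimulated with 17beta-estradiol alongside compound; series mostly up to about 70 µM; nearly all actives have a fitted effect of over 25% in size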). A digest of the protocol: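 Readout is ONE-Glo luminescence, taken 30 min at room temperature after reagent addition, preceded by a CellTiter-Fluor viability read; BG1-Luc-4E2 cells had received compound and 17beta-estradiol for 21.5 h at 37 C.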

The next test addresses Aromatase (Homo sapiens) (UniProt P11511). Description: qHTS assay to identify aromatase inhibitors (AID 743083). Also: series mostly up to about 70 µM; nearly all actives have a fitted effect of over 55% in size.
In test [14] the target is Androgen receptor (Homo sapiens) (UniProt P10275). Put plainly: qHTS assay to identify small molecule antagonists of the androgen receptor (AR) signaling pathway (AID 743035; active = well fitted inhibition curve with a large enough effect in the signal ratio in the repeat runs, not every such curve was filed as active; inconclusive = weak or mixed curves, or effect the other way; inactive = no such curve, though single readings can be large or run the other way; the % refers to the signal ratio). A digest of the protocol: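 Quantitative HTS of the Tox21 10K library used HEK293 AR-UAS-bla cells stimulated with R1881 alongside compound for 16 h at 37C, followed by beta-lactamase FRET detection (LiveBLAzer B/G, 2 h, RT).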
Sequence of Androgen receptor (Homo sapiens) (P10275 whole entry, looked up): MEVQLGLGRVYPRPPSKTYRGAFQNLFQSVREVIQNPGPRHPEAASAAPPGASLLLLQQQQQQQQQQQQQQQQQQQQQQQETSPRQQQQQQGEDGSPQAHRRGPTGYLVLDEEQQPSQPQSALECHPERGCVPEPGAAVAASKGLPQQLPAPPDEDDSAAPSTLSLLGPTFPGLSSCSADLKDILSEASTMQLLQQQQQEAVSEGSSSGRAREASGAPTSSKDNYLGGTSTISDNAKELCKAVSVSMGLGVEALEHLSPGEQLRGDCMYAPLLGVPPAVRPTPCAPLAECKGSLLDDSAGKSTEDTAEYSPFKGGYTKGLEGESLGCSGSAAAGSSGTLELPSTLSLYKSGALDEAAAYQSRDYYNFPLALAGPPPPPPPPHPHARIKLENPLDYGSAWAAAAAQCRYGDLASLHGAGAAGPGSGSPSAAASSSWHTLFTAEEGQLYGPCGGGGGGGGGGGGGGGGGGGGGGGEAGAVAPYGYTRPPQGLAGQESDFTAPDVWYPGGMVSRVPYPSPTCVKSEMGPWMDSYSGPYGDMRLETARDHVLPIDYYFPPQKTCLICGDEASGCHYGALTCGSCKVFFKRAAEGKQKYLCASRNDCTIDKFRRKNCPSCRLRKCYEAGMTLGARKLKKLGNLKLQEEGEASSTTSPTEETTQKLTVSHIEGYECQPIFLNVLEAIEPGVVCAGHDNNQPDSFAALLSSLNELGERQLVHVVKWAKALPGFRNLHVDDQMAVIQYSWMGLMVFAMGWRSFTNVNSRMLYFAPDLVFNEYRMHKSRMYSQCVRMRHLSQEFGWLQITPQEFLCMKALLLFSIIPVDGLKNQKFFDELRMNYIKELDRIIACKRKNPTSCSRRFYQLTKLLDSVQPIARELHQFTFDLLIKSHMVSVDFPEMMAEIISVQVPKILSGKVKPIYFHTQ

The target is the same in test [15]. Description: qHTS assay to identify small molecule agonists of the androgen receptor (AR) signaling pathway (AID 743036; active = well fitted activation curve with a large enough effect in the signal ratio in the repeat runs, with a control signal flat, not every such curve was filed as active; inconclusive = weak or mixed curves, or effect the other way; inactive = no such curve, though single readings can be large or run the other way; the % refers to the signal ratio). The gist of the method: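 Activation was read as beta-lactamase FRET signal from LiveBLAzer B/G substrate, added for 2 h at room temperature. Before that, GeneBLAzer AR-UAS-bla GripTite (HEK293) cells had 16 h compound exposure at 37C.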
Test [16] has the same target. Description: qHTS assay to identify small molecule agonists of the androgen receptor (AR) signaling pathway using the MDA cell line (AID 743040; also: nearly all actives have a fitted effect of over 20% in size). The gist of the method: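 Testing was done with the MDA-kb2 AR-luc line, a human breast carcinoma stably transfected with MMTV-luciferase containing AR and GR response elements. Cells were exposed 16 h at 37C before ONE-Glo luminescence detection.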

Test [17] has the same target. Put plainly: qHTS assay to identify small molecule antagonists of the androgen receptor (AR) signaling pathway using the MDA cell line (AID 743042; also: nearly all actives have a fitted effect of over 55% in size). The gist of the method: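 MDA-kb2 breast carcinoma cells carrying MMTV-luciferase (AR/GR responsive) were co-treated with compounds and the agonist R1881 for 16 h at 37C. Inhibition read as ONE-Glo luminescence; CellTiter-Fluor fluorescence measured in parallel for cytotoxicity.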

Test [18] in a line: qHTS assay to identify small molecule antagonists of the estrogen receptor alpha (ER-alpha) signaling pathway using the BG1 cell line - cell viability counter screen (AID 743081).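 Also: compound given together with 17beta-estradiol as the ER stimulus; series mostly up to about 70 µM; nearly all actives have a fitted effect of over 45% in size.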
The nature of test [19]: qHTS assay for identifying genotoxic compounds that show differential cytotoxicity against isogenic chicken DT40 cell lines with known DNA damage response pathways - Rad54/Ku70 mutant cell line (AID 743015). Also: nearly all actives have a fitted effect of over 60% in size.

Structures are written as SMILES. “And” between values parts separate entries of the source, which are not always exact repeats. Identical values can stand only once. A structure can be active in one record and inactive in another. The source made the active and inactive calls. Unless noted, calls follow the shape of the dose curve; as a rule, active = well fitted curve in the direction sought with a large enough effect in the repeat runs; inconclusive = weak or mixed curves; inactive = no such curve, though single readings can be large; an effect the other way counts as inactive or inconclusive.

Sequence of Aromatase (Homo sapiens) (P11511 whole entry, looked up): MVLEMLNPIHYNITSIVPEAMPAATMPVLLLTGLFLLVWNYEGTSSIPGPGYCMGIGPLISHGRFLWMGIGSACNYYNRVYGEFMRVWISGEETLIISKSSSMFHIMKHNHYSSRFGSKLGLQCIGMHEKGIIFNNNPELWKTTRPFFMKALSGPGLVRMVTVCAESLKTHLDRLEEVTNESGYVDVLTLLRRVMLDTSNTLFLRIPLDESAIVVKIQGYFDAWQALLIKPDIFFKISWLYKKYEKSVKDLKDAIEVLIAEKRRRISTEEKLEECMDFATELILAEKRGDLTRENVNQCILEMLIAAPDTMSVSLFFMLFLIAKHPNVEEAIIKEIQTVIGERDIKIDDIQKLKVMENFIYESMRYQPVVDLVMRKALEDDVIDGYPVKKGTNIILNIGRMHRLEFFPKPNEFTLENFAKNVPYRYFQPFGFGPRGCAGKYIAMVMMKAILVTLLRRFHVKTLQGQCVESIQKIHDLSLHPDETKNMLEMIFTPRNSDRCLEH

For `COc1cc(C)ccc1C(C)C`, the molecule was classed as inactive in test [1], in test [4], in test [8], in test [11] and in test [13]. Besides, the Potency entry in [2], in test [3], in test [5], in test [6], in test [7] and in [9] was “inactive” in each case. For the same molecule, the Potency result (in test [10]; in test [12]; in the test with Aromatase (Homo sapiens)) was “inactive” throughout.
Turning to `OC[C@H]1O[C@@H](O[C@H]2[C@H](O)[C@@H](O)[C@H](O)O[C@@H]2CO)[C@H](O)[C@@H](O)[C@H]1O`, the result in test [1], in test [4], in test [15], in test [17], in test [8] and in test [11] was inactive. For the same molecule, in test [13], the outcome was inactive. Further, the Potency result in [2], in test [3], in [14], in test [16], in [5] and in test [6] was “inactive” in each case. In addition, the Potency entry (in test [7]; in test [9]; in test [10]; in test [12]; in test [18]; with Aromatase (Homo sapiens)) was “inactive” throughout.
Turning to `O=[N+]([O-])c1nccn1CO[C@@H](CO)[C@H](O)CO`, the molecule was called inactive in test [1], in [4] and in test [8]. In addition, the Potency entry in [2], in [3], in test [19], in [5], in [7] and in test [18] was “inactive” each time. Besides, the Potency result in the test with Aromatase (Homo sapiens) is “inactive”.
As for `C1CSCCS1`, the call in test [1], in test [4] and in test [8] was inactive. The Potency result in test [2], in test [3], in [19], in test [5], in test [7] and in test [10] was “inactive” each time. Also, the Potency entry (in [18]; with Aromatase (Homo sapiens)) was “inactive” each time.
In the case of `CCOC(=O)c1ccccc1O`, the outcome in test [1], in [4] and in test [8] was inactive. The Potency result in test [2], in test [3], in test [5], in test [6], in test [7] and in test [10] was “inactive” each time. For the same molecule, the Potency result (in test [18]; in the test with Aromatase (Homo sapiens)) was “inactive” each time.
For the molecule `Cc1ccc(C)c(N)c1`, the outcome in test [1], in test [4], in [8], in [11] and in [13] was inactive. Besides, the Potency result in test [2], in test [3], in test [5], in test [7], in test [9] and in [10] was “inactive” throughout. Also, the Potency entry (in test [18]; in the test with Aromatase (Homo sapiens)) was “inactive” throughout. Besides, the Potency in test [12] is 77 µM (active).
For the molecule `N#Cc1ccc(C(c2ccc(C#N)cc2)n2cncn2)cc1`, the result in test [1], in test [4], in test [15], in test [17], in test [8] and in [11] was inactive. In addition, the outcome in [13] was inactive. Further, the Potency result in test [2], in test [3], in test [14], in [16], in test [5] and in [6] was “inactive” throughout. Further, the Potency result in test [7], in [9], in test [10], in test [12] and in [18] was “inactive” in each case.
As for `CC(C)C1=CC2=CC[C@@H]3[C@](C)(CCC[C@@]3(C)C(=O)O)[C@H]2CC1`, the molecule was classed as inactive in [1], in test [4], in test [8], in [11] and in test [13]. Besides, the Potency result in test [2], in test [3], in [5], in test [6], in [7] and in test [10] was “inactive” each time. Besides, the Potency entry (in test [12]; in [18]; with Aromatase (Homo sapiens)) was “inactive” throughout. Moreover, the Potency entry in test [9] is “inactive and 54.9 µM [inconclusive] (active)”.
`COc1cc(Cl)ccc1Cl`: the molecule was classed as inactive in test [1], in test [4] and in [8]. Besides, the Potency entry in [2], in test [3], in test [19], in test [6], in [7] and in test [10] was “inactive” in each case. Further, the Potency result (in test [18]; in the test with Aromatase (Homo sapiens)) was “inactive” throughout.
